Measured values from the supplement of paper PMC10849652.
Of roughly 8,800 targets only a part is listed; those with a hit were picked by preference. About 0.5% of all pairs of compound and target were hits.

Tests used:
Experiment in all cases: log2 fold change, soluble protein after heating vs DMSO (PISA); higher = thermal stabilisation; K562 lysate, 10 uM; active = over 0.2 and 3.5 SD of the protein, either way, in both replicates (recomputed)
alvocidib = compound: CN1CC[C@H](c2c(O)cc(O)c3c(=O)cc(-c4ccccc4Cl)oc23)[C@H](O)C1 [alvocidib]
Summary of the method: (§1)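 Values give the log-two fold change in thermal stability against solvent controls, from duplicates. Crude K562 extract at 1 mg/mL protein, made by dounce homogenisation in PBS pH 7.4 with 1 mM MgCl2, was treated with 10 μM compound for 30 min. After 3 min heating across 48°C-58°C, aliquots were pooled, adjusted to 0.5% NP-40 at 4°C and centrifuged at 21,000xg for 90 min. The supernatant was measured by TMTpro 16plex LC-MS/MS with channel sums equalised.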

Tubastatin A = compound: CN1CCc2c(c3ccccc3n2Cc2ccc(C(=O)NO)cc2)C1 [Tubastatin A]
Summary of the method: as §1

[1] = compound: CNC(=O)C1=CC=CC=C1NC2=NC(=NC=C2Cl)NC3=C(C=C(C=C3)N4CCOCC4)OC
Summary of the method: as §1

defactinib = compound: CNC(=O)c1ccc(Nc2ncc(C(F)(F)F)c(NCc3nccnc3N(C)S(C)(=O)=O)n2)cc1 [defactinib]
Summary of the method: as §1

[2] = compound: CNc1nc(-c2ccc3c(N)n[nH]c3c2)cc(N2C[C@@H](C(=O)NC3CCCCC3)CC[C@H]2C)n1
Summary of the method: as §1

encorafenib = compound: COC(=O)N[C@@H](C)CNc1nccc(-c2cn(C(C)C)nc2-c2cc(Cl)cc(NS(C)(=O)=O)c2F)n1 [encorafenib]
Summary of the method: as §1

[3] = compound: COC(=O)[C@H](CCSC)NC(=O)C1=C(C=C(C=C1)NC[C@H](CS)N)C2=CC=CC=C2
Summary of the method: as §1

alisertib = compound: COc1cc(Nc2ncc3c(n2)-c2ccc(Cl)cc2C(c2c(F)cccc2OC)=NC3)ccc1C(=O)O [alisertib]
Summary of the method: as §1

[4] = compound: COc1cc2nc(-c3cc(F)ccc3O)nc(N[C@@H]3CNC[C@H]3C(C)(C)O)c2cc1OC
Summary of the method: as §1

gefitinib = compound: COc1cc2ncnc(Nc3ccc(F)c(Cl)c3)c2cc1OCCCN1CCOCC1 [gefitinib]
Summary of the method: as §1

Measured: log2 fold change

NDC1 (UniProt Q9BTX1)
active: [3] -0.297
inactive: alvocidib -0.131 | Tubastatin A -0.046 | [1] -0.001 | defactinib -0.058 | [2] -0.044 | encorafenib 0.03 | alisertib 0.011 | [4] 0.047 | gefitinib -0.031

NAP1L5 (UniProt Q96NT1)
Sequence of UniProt Q96NT1 (Q96NT1 whole entry, looked up): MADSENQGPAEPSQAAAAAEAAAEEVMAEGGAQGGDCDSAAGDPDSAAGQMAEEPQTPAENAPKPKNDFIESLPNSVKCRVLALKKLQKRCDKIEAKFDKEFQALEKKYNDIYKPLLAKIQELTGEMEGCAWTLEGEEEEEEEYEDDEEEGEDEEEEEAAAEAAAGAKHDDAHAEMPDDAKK
inactive: alvocidib 0.161 | Tubastatin A -0.039 | [1] 0.008 | defactinib -0.032 | [2] -0.082 | encorafenib 0.01 | [3] -0.047 | alisertib 0.021 | [4] -0.039 | gefitinib 0.02

NEBL (UniProt O76041)
inactive: alvocidib 0.149 | Tubastatin A 0.022 | [1] -0.048 | defactinib 0.024 | [2] 0.043 | encorafenib -0.083 | [3] 0.015 | alisertib -0.134 | [4] -0.005 | gefitinib 0

OSBPL3 isoform 2 (UniProt Q9H4L5)
inactive: alvocidib -0.013 | Tubastatin A -0.161 | [1] 0.056 | defactinib -0.11 | [2] -0.033 | encorafenib 0.03 | [3] 0.052 | alisertib -0.043 | [4] -0.002 | gefitinib 0.206

NPLOC4 isoform 2 (UniProt Q8TAT6)
inactive: alvocidib -0.06 | Tubastatin A 0.013 | [1] 0.019 | defactinib -0.007 | [2] 0.043 | encorafenib 0.021 | [3] 0.016 | alisertib 0.004 | [4] -0.007 | gefitinib -0.018

NMT1 (UniProt P30419)
inactive: alvocidib 0.021 | Tubastatin A 0.001 | [1] 0.001 | defactinib 0.031 | [2] 0.011 | encorafenib -0.001 | [3] 0.087 | alisertib -0.005 | [4] 0.007 | gefitinib -0.006

NCKAP1L (UniProt P55160)
Sequence of UniProt P55160 (P55160 whole entry, looked up): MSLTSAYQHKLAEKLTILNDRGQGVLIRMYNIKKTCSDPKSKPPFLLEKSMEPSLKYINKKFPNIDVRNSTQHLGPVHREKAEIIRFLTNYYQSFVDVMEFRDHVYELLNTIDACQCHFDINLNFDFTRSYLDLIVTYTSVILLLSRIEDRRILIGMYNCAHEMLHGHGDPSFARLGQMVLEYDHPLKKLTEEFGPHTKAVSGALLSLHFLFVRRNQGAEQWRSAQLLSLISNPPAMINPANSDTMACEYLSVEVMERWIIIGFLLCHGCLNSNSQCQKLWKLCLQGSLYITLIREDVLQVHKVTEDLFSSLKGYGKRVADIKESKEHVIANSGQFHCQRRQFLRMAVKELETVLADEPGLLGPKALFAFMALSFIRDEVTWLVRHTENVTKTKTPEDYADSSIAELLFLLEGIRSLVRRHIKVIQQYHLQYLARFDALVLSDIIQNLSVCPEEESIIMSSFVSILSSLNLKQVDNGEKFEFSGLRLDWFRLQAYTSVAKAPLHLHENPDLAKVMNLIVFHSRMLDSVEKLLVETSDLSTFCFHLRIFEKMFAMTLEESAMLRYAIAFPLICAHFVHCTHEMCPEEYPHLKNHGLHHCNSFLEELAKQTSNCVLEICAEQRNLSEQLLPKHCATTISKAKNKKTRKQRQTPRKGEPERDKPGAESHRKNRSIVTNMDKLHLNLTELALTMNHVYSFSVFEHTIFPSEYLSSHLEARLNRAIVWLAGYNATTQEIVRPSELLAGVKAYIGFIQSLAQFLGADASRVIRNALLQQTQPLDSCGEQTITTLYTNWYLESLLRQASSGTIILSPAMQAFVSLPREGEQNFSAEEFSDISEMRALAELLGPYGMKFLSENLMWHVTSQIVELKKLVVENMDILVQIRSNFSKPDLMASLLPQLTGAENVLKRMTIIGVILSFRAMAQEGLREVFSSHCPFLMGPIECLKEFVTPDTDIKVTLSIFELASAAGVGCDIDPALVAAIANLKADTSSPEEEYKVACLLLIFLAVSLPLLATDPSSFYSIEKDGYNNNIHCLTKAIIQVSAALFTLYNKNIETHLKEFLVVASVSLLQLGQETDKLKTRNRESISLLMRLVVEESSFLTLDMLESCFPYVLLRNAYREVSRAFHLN
inactive: alvocidib -0.033 | Tubastatin A -0.043 | [1] 0.198 | defactinib 0.009 | [2] 0.063 | encorafenib 0.058 | [3] -0.223 | alisertib 0.022 | [4] -0.025 | gefitinib -0.059

NEK9 (UniProt Q8TD19)
inactive: alvocidib -0.062 | Tubastatin A -0.062 | [1] 0.193 | defactinib 0.08 | [2] -0.009 | encorafenib -0.018 | [3] -0.008 | alisertib -0.048 | [4] -0.01 | gefitinib -0.039

OSGEP (UniProt Q9NPF4)
Sequence of UniProt Q9NPF4 (Q9NPF4 whole entry, looked up): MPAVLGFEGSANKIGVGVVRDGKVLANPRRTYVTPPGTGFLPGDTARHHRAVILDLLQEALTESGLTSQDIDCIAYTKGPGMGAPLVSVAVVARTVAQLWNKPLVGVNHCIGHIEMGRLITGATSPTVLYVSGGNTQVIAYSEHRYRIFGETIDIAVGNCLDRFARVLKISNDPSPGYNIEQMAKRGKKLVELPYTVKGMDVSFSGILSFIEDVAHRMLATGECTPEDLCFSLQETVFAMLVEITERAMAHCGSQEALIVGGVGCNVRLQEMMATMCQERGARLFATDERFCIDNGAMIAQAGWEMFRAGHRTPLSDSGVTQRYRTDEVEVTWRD
inactive: alvocidib -0.062 | Tubastatin A 0 | [1] -0.047 | defactinib 0 | [2] 0.03 | encorafenib -0.008 | [3] 0.016 | alisertib 0.045 | [4] 0.007 | gefitinib -0.032

NIPSNAP3A (UniProt Q9UFN0)
inactive: Tubastatin A 0.015 | [1] 0.016 | defactinib -0.021 | [2] 0.025 | encorafenib 0.016 | [3] -0.022 | alisertib -0.023 | [4] 0.005 | gefitinib -0.023
active: alvocidib 0.288

MT-ND1 (UniProt P03886)
inactive: alvocidib -0.149 | Tubastatin A -0.037 | [1] 0.043 | defactinib 0.081 | [2] 0.014 | encorafenib 0.046 | [3] -0.051 | alisertib 0.032 | [4] -0.073 | gefitinib 0.087

OSBP2 (UniProt Q969R2)
Sequence of UniProt Q969R2 (Q969R2 whole entry, looked up): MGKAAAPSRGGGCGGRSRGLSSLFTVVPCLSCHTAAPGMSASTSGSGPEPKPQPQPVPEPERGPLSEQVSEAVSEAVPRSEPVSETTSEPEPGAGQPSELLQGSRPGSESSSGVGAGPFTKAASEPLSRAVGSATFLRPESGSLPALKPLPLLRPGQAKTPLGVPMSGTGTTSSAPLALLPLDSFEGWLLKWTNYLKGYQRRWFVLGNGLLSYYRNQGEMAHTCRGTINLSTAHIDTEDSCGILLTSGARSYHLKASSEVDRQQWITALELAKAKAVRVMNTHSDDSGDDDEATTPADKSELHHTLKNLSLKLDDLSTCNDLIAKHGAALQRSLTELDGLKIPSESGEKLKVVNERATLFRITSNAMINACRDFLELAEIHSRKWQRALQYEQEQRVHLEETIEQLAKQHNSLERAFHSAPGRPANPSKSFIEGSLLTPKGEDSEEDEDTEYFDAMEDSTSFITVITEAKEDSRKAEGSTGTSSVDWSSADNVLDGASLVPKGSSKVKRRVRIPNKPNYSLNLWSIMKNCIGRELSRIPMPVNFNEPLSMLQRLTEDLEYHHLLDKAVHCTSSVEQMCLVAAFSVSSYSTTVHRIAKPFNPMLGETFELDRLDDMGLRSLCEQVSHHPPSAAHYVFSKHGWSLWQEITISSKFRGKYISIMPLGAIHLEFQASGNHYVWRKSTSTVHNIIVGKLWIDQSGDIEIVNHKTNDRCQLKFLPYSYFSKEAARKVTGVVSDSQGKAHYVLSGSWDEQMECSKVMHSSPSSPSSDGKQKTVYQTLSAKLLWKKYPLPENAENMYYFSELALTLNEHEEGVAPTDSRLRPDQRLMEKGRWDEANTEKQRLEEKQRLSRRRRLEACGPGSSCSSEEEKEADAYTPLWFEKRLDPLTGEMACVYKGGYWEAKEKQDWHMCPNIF
inactive: alvocidib -0.211 | Tubastatin A 0.047 | [1] -0.102 | defactinib 0.011 | [2] -0.032 | encorafenib 0.04 | [3] -0.1 | alisertib 0.052 | [4] -0.033 | gefitinib 0.011

NT5DC2 isoform 2 (UniProt Q9H857)
Sequence of UniProt Q9H857 (Q9H857 whole entry, looked up): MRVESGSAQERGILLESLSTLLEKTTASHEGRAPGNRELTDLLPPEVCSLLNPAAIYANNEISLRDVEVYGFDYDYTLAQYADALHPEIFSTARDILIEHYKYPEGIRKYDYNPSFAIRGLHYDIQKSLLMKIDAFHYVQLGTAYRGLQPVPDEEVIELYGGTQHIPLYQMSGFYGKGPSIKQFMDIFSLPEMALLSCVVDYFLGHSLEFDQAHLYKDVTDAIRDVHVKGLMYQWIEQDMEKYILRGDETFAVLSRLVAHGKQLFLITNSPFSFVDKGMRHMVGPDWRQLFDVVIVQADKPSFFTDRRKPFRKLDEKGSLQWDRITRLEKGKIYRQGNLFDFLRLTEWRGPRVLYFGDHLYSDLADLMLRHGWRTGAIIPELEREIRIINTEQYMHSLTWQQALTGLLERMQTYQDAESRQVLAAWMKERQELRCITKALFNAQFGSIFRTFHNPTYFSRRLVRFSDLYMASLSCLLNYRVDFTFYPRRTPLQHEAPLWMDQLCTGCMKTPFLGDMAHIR
inactive: alvocidib -0.037 | Tubastatin A 0.02 | [1] 0.026 | defactinib 0.007 | [2] 0.032 | encorafenib -0.037 | [3] -0.035 | alisertib 0.013 | [4] -0.001 | gefitinib -0.055

NCAPG2 (UniProt Q86XI2)
inactive: alvocidib -0.014 | Tubastatin A -0.217 | [1] -0.008 | defactinib 0.023 | [2] 0.04 | encorafenib 0.002 | [3] -0.018 | alisertib 0.004 | [4] -0.01 | gefitinib 0.038

MT-CYB (UniProt P00156)
inactive: alvocidib -0.326 | Tubastatin A 0.078 | [1] -0.027 | defactinib 0.091 | [2] 0.129 | encorafenib 0.036 | [3] -0.093 | alisertib -0.131 | [4] 0.062 | gefitinib 0.102

NTMT1 (UniProt Q9BV86)
inactive: alvocidib 0.047 | Tubastatin A -0.175 | [1] 0.018 | defactinib 0.065 | [2] 0.023 | encorafenib -0.006 | [3] 0.166 | alisertib -0.007 | [4] -0.016 | gefitinib 0.057

PAFAH1B3 (UniProt Q15102)
Sequence of UniProt Q15102 (Q15102 whole entry, looked up): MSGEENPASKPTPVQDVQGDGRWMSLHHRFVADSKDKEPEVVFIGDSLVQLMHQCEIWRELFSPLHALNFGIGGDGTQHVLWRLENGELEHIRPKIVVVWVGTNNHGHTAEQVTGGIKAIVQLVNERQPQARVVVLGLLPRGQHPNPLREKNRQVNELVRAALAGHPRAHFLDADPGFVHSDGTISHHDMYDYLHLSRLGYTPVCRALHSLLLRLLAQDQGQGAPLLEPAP
active: [3] 0.212
inactive: alvocidib 0.005 | Tubastatin A -0.067 | [1] 0.019 | defactinib 0.065 | [2] -0.017 | encorafenib -0.016 | alisertib 0.058 | [4] -0.022 | gefitinib -0.02

OGFOD2 (UniProt Q6N063)
Sequence of UniProt Q6N063 (Q6N063 whole entry, looked up): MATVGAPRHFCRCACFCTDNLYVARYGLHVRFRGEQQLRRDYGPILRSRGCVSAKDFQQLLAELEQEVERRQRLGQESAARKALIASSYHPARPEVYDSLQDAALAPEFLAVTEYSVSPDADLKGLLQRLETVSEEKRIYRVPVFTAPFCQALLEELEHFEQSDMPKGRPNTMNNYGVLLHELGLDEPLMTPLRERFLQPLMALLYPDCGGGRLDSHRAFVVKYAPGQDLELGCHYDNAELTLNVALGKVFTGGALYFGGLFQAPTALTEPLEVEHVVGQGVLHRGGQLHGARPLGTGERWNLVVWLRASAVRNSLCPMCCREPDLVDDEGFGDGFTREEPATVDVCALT
active: [3] 0.223
inactive: alvocidib 0.029 | Tubastatin A 0.033 | [1] 0.059 | defactinib 0.015 | [2] -0.125 | encorafenib -0.054 | alisertib 0.009 | [4] -0.014 | gefitinib -0.065

N6AMT1 (UniProt Q9Y5N5)
Sequence of UniProt Q9Y5N5 (Q9Y5N5 whole entry, looked up, one chain of several): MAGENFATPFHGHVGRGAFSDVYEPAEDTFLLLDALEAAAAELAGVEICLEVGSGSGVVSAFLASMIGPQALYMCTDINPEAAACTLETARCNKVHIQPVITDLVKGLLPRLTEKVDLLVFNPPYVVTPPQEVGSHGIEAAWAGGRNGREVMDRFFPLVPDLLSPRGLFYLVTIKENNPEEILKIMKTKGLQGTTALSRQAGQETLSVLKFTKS
inactive: alvocidib 0.062 | Tubastatin A 0.026 | [1] 0.048 | [2] 0.021 | encorafenib -0.011 | [3] 0.069 | alisertib -0.084 | [4] 0.004 | gefitinib -0.045
active: defactinib 0.361

NARF (UniProt Q9UHQ1)
inactive: alvocidib 0.001 | Tubastatin A 0.011 | [1] 0.031 | defactinib -0.015 | [2] -0.014 | encorafenib 0.047 | [3] 0.003 | alisertib -0.021 | [4] -0.019 | gefitinib -0.007

MTA3 (UniProt Q9BTC8)
inactive: alvocidib -0.016 | Tubastatin A -0.013 | [1] 0.019 | defactinib 0.044 | [2] -0.043 | encorafenib 0.041 | [3] 0.091 | alisertib 0.077 | [4] 0.025 | gefitinib -0.059

NFATC2IP (UniProt Q8NCF5)
active: [3] -0.208
inactive: alvocidib -0.015 | Tubastatin A 0.002 | [1] 0.052 | defactinib 0 | [2] 0.002 | encorafenib 0.003 | alisertib -0.009 | [4] -0.001 | gefitinib 0.023

MTHFD1, A0A384N5Y3
inactive: alvocidib 0.036 | Tubastatin A -0.076 | [1] -0.01 | defactinib 0.03 | [2] 0.002 | encorafenib -0.016 | [3] 0.145 | alisertib -0.007 | [4] -0.012 | gefitinib -0.025

NBEAL2 (UniProt Q6ZNJ1)
inactive: alvocidib 0.031 | Tubastatin A -0.141 | [1] -0.005 | defactinib 0.022 | [2] 0.033 | encorafenib 0.003 | [3] -0.029 | alisertib -0.053 | [4] -0.009 | gefitinib 0.01

NDUFA4 (UniProt O00483)
inactive: alvocidib 0.022 | Tubastatin A 0.055 | [1] 0.054 | defactinib 0.143 | [2] 0.004 | encorafenib 0.028 | [3] 0.009 | alisertib 0.055 | [4] -0.079 | gefitinib -0.133

MRPL58 (UniProt Q14197)
inactive: alvocidib 0 | Tubastatin A -0.065 | [1] 0.027 | defactinib -0.045 | [2] 0.033 | encorafenib 0.011 | [3] -0.078 | alisertib -0.021 | [4] -0.02 | gefitinib -0.04

MSH3 (UniProt P20585)
Sequence of UniProt P20585 (P20585 whole entry, looked up): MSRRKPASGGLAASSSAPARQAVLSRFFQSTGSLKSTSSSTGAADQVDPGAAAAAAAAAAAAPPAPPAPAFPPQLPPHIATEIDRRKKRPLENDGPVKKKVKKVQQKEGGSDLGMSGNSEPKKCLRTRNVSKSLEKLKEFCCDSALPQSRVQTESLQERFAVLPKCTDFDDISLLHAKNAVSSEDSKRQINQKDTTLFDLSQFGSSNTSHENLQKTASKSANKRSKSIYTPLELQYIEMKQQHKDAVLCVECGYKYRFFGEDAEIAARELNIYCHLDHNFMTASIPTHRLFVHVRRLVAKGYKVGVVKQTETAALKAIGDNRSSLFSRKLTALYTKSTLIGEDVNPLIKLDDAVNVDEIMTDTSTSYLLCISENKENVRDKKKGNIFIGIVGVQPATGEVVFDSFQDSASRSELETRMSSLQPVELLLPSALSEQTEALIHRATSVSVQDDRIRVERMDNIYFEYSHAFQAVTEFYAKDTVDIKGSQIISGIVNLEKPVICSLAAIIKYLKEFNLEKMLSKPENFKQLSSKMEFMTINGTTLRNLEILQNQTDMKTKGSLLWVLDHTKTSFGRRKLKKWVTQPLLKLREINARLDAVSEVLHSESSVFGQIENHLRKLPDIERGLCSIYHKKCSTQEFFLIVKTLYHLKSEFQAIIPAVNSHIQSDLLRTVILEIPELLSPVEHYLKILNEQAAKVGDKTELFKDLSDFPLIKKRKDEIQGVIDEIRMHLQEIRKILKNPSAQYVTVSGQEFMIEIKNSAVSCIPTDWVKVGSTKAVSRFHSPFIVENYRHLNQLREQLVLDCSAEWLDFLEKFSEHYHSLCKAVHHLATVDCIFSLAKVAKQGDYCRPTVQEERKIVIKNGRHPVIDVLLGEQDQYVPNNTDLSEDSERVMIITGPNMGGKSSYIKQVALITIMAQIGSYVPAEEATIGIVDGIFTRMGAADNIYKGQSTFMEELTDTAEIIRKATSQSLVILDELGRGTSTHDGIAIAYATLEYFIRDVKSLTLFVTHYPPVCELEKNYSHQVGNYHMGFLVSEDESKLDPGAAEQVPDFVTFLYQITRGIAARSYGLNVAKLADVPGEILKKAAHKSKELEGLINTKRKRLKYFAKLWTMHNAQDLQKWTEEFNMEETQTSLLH
inactive: alvocidib 0.021 | Tubastatin A -0.004 | [1] 0.008 | defactinib 0.023 | [2] 0.057 | encorafenib 0.02 | [3] -0.013 | alisertib -0.027 | [4] 0.006 | gefitinib -0.012

NCK1 (UniProt P16333)
inactive: alvocidib 0 | Tubastatin A -0.097 | [1] 0.023 | defactinib -0.02 | [2] -0.008 | encorafenib 0.008 | [3] -0.068 | alisertib -0.003 | [4] -0.007 | gefitinib 0.026

MSH6 (UniProt P52701)
inactive: alvocidib -0.021 | Tubastatin A -0.17 | [1] 0.009 | defactinib 0.012 | [2] -0.032 | encorafenib 0.019 | [3] 0.105 | alisertib 0.003 | [4] -0.011 | gefitinib -0.023

MRPS31 (UniProt Q92665)
inactive: alvocidib -0.023 | Tubastatin A 0.002 | [1] -0.029 | defactinib 0.024 | [2] 0.018 | encorafenib 0.006 | [3] -0.02 | alisertib 0.007 | [4] -0.017 | gefitinib -0.014
